# From paper PMC8384837, “Expanding the binding specificity for RNA recognition by a PUF domain”
# Where a chain is given by its changes, count along the chain named.
# What was measured:
# Assay in all cases: yeast three-hybrid, YBZ-1, SC-Leu-His + 0.5 mM 3-AT, 4 days
# Settings in all cases: tags: N-Gal4 AD-HA kept; label: inside an RPR1-promoter hybrid RNA with tandem MS2 sites; ssRNA
# [1] = target: PUM1 PUF domain R8-RHY (Homo sapiens, UniProt Q14671 828-1176, N1122R;Y1123H;Q1126Y)
# Procedure, shortened: (§1)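 Repeat regions from input (SC-Leu) and selection (SC-Leu-His + 0.5 mM 3-AT) plates were PCR-amplified and Illumina-sequenced after four days of growth. The cells were strain YBZ-1 with a LexA–MS2 coat fusion and a HIS3 reporter, co-expressing Pumilio-1 PUF domain libraries and matching RNA elements from a centromeric plasmid. The interaction score is the log change in variant frequency from input to selection, taken in log2 with a pseudocount of 1 for absent variants.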
# [2] = target: PUM1 PUF domain R3-GYH (Homo sapiens, UniProt Q14671 828-1176, C935G;R936Y;Q939H)
# Procedure, shortened: as §1
# [3] = target: PUM1 PUF domain R7-GIR (Homo sapiens, UniProt Q14671 828-1176, S1079G;N1080I;E1083R)
# Procedure, shortened: as §1
# [4] = target: PUM1 PUF domain R4-PHA (Homo sapiens, UniProt Q14671 828-1176, N971P;Q975A)
# Procedure, shortened: as §1
# [5] = target: PUM1 PUF domain R4-AMC (Homo sapiens, UniProt Q14671 828-1176, N971A;H972M;Q975C)
# Procedure, shortened: as §1
# [6] = target: PUM1 PUF domain R5-FRG (Homo sapiens, UniProt Q14671 828-1176, C1007F;Q1011G)
# Procedure, shortened: as §1
# [7] = target: PUM1 PUF domain R4-DHG (Homo sapiens, UniProt Q14671 828-1176, N971D;Q975G)
# Procedure, shortened: as §1
# [8] = target: T1, PUM1 PUF domain R6-VWL (Homo sapiens, UniProt Q14671 828-1176, N1043V;Y1044W;Q1047L)
# T1 sequence: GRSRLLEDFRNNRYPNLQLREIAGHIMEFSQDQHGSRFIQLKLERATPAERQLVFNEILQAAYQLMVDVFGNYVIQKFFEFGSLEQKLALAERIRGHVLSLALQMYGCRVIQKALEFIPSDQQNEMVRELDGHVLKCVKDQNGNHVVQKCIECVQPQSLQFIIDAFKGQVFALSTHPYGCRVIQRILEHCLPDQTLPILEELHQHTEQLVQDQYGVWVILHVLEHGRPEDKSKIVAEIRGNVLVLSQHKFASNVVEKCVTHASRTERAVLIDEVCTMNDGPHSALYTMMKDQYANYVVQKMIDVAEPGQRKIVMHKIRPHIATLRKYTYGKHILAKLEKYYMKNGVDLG
# Procedure, shortened: as §1
# [9] = target: T2, PUM1 PUF domain R6-LWL (Homo sapiens, UniProt Q14671 828-1176, N1043L;Y1044W;Q1047L)
# T2 sequence: T1 sequence with V216L
# Procedure, shortened: as §1
# [10] = target: PUM1 PUF domain R5-PRI (Homo sapiens, UniProt Q14671 828-1176, C1007P;Q1011I)
# Procedure, shortened: as §1
sequence,measurement,setting,value
GGCUAGAACUAGUGGAUCCCCCGGCGCCCGGCGGCUCGAGCCCGGGUAAGCGUAAAUAGUCUGCAUGCCGCCGGGCGCCAUGCCUGCAGGUCGACUCUAGAAAACAUG,binding signal,[1],4.97 log2 enrichment (interaction score)
GGCUAGAACUAGUGGAUCCCCCGGCGCCCGGCGGCUCGAGCCCGGGUAAGUGUAAUUAGUCUGCAUGCCGCCGGGCGCCAUGCCUGCAGGUCGACUCUAGAAAACAUG,binding signal,[2],2.58 log2 enrichment (interaction score)
GGCUAGAACUAGUGGAUCCCCCGGCGCCCGGCGGCUCGAGCCCGGGUAAGUUUAAAUAGUCUGCAUGCCGCCGGGCGCCAUGCCUGCAGGUCGACUCUAGAAAACAUG,binding signal,[3],3.02 log2 enrichment (interaction score)
GGCUAGAACUAGUGGAUCCCCCGGCGCCCGGCGGCUCGAGCCCGGGUAAGUGUACAUAGUCUGCAUGCCGCCGGGCGCCAUGCCUGCAGGUCGACUCUAGAAAACAUG,binding signal,[4],5.37 log2 enrichment (interaction score)
same,binding signal,[5],2.52 log2 enrichment (interaction score)
GGCUAGAACUAGUGGAUCCCCCGGCGCCCGGCGGCUCGAGCCCGGGUAAGUGUCAAUAGUCUGCAUGCCGCCGGGCGCCAUGCCUGCAGGUCGACUCUAGAAAACAUG,binding signal,[6],2.42 log2 enrichment (interaction score)
GGCUAGAACUAGUGGAUCCCCCGGCGCCCGGCGGCUCGAGCCCGGGUAAGUGUAUAUAGUCUGCAUGCCGCCGGGCGCCAUGCCUGCAGGUCGACUCUAGAAAACAUG,binding signal,[4],6.34 log2 enrichment (interaction score)
GGCUAGAACUAGUGGAUCCCCCGGCGCCCGGCGGCUCGAGCCCGGGUAAGUGUAAAUAGUCUGCAUGCCGCCGGGCGCCAUGCCUGCAGGUCGACUCUAGAAAACAUG,binding signal,[7],3.07 log2 enrichment (interaction score)
same,binding signal,[8],4.01 log2 enrichment (interaction score)
same,binding signal,[9],3.89 log2 enrichment (interaction score)
same,binding signal,[4],6.46 log2 enrichment (interaction score)
same,binding signal,[10],4.45 log2 enrichment (interaction score)
same,binding signal,[5],3.21 log2 enrichment (interaction score)
GGCUAGAACUAGUGGAUCCCCCGGCGCCCGGCGGCUCGAGCCCGGGUAAGUGUUAAUAGUCUGCAUGCCGCCGGGCGCCAUGCCUGCAGGUCGACUCUAGAAAACAUG,binding signal,[6],2.88 log2 enrichment (interaction score)
